# Source: ChEMBL document CHEMBL2218924, “A broad activity screen in support of a chemogenomic map for kinase signalling research and drug discovery” (Biochem J, 2013)
# Key:
# [1] = target: T1, Testis-specific serine/threonine-protein kinase 1 (Homo sapiens) (UniProt Q9BXA7); conditions: at 1 µM
# T1 sequence (whole entry): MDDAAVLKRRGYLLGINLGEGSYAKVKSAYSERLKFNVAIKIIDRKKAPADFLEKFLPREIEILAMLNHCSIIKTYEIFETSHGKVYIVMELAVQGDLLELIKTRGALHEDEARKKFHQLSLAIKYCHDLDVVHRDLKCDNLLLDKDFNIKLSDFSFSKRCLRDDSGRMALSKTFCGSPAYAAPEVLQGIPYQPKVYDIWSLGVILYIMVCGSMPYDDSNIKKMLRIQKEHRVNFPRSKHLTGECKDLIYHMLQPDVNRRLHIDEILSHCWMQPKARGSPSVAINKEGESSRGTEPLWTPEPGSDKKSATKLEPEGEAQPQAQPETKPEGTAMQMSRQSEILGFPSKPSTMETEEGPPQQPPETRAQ
# [2] = target: T1, Testis-specific serine/threonine-protein kinase 1 (Homo sapiens); conditions: at 10 µM
# [3] = target: T2, Testis-specific serine/threonine-protein kinase 2 (Homo sapiens) (UniProt Q96PF2); conditions: at 10 µM
# T2 sequence (whole entry): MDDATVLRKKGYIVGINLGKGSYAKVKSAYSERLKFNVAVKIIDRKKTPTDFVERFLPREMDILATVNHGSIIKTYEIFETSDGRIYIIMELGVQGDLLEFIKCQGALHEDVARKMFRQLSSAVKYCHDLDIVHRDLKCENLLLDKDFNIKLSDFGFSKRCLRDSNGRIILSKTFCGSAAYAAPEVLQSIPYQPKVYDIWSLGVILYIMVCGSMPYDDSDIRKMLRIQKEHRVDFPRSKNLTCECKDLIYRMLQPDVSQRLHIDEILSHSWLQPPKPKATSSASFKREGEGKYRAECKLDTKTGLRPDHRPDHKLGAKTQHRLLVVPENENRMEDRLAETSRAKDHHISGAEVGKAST
# [4] = target: T3, Tyrosine-protein kinase Tec (Homo sapiens) (UniProt P42680); conditions: at 1 µM
# T3 sequence (whole entry): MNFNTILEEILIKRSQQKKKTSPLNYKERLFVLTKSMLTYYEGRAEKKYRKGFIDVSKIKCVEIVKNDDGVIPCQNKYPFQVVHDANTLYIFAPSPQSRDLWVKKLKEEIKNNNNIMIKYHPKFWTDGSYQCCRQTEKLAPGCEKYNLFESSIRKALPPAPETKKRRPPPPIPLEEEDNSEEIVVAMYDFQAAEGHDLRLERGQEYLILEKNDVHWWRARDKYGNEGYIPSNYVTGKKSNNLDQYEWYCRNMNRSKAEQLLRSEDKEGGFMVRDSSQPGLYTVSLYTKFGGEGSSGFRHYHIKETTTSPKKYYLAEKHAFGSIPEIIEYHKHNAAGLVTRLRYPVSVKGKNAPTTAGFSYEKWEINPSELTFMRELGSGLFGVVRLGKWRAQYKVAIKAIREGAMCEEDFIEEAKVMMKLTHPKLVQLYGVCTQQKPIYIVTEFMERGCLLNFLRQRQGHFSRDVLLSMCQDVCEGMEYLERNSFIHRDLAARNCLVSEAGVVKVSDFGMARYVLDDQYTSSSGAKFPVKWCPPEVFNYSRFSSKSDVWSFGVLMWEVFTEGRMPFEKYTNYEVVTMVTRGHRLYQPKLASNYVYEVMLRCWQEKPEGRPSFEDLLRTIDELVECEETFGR
# [5] = target: T3, Tyrosine-protein kinase Tec (Homo sapiens); conditions: at 10 µM
# [6] = target: Angiopoietin-1 receptor (Homo sapiens) (UniProt Q02763); conditions: at 1 µM
# [7] = target: Angiopoietin-1 receptor (Homo sapiens) (UniProt Q02763); conditions: at 10 µM
# [8] = target: High affinity nerve growth factor receptor (Homo sapiens) (UniProt P04629); conditions: at 1 µM
# [9] = target: High affinity nerve growth factor receptor (Homo sapiens) (UniProt P04629); conditions: at 10 µM
# [10] = target: BDNF/NT-3 growth factors receptor (Homo sapiens) (UniProt Q16620); conditions: at 1 µM
# [11] = target: BDNF/NT-3 growth factors receptor (Homo sapiens) (UniProt Q16620); conditions: at 10 µM
# [12] = target: T4, Tyrosine-protein kinase TXK (Homo sapiens) (UniProt P42681); conditions: at 1 µM
# T4 sequence (whole entry): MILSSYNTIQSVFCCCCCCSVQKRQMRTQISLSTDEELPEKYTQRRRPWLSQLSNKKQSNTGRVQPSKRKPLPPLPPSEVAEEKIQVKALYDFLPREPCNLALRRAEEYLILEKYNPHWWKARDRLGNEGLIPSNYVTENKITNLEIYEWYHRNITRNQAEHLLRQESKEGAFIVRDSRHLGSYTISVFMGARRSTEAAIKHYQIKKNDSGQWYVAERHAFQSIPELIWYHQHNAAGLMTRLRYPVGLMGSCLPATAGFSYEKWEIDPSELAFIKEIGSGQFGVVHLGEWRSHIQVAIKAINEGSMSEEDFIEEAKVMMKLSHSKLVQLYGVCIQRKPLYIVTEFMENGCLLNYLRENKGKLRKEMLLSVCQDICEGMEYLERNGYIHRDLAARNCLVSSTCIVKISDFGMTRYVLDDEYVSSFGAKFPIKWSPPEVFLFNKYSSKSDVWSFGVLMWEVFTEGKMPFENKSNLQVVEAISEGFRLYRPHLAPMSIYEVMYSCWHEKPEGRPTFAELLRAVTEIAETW
# [13] = target: T4, Tyrosine-protein kinase TXK (Homo sapiens); conditions: at 10 µM
# [14] = target: T5, Serine/threonine-protein kinase ULK2 (Homo sapiens) (UniProt Q8IYT8); conditions: at 1 µM
# T5 sequence (whole entry): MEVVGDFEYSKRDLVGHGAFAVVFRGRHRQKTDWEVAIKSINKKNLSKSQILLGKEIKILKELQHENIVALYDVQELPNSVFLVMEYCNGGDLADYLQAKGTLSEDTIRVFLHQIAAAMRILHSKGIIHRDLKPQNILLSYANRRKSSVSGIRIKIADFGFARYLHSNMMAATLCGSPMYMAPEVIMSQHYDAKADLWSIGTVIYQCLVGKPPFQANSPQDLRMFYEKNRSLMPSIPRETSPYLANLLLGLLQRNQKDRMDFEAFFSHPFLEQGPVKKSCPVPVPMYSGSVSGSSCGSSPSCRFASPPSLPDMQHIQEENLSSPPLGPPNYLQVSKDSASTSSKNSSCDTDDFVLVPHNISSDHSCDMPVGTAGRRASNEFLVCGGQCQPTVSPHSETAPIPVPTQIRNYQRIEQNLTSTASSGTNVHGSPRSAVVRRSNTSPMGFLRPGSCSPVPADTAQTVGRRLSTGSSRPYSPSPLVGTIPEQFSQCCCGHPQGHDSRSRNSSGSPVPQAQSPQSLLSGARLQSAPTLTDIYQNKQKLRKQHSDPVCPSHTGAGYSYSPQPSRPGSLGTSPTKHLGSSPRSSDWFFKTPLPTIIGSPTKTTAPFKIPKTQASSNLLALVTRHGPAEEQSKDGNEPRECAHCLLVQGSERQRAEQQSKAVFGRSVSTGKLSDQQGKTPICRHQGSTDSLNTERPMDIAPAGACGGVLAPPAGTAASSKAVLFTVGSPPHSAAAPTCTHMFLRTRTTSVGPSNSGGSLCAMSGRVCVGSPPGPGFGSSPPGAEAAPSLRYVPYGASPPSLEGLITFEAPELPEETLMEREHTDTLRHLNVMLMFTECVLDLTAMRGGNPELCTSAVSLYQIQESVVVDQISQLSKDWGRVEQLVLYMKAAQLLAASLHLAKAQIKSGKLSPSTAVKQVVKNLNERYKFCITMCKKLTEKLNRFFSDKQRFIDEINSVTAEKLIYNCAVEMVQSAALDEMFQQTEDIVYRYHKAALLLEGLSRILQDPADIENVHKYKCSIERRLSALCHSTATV
# [15] = target: T5, Serine/threonine-protein kinase ULK2 (Homo sapiens); conditions: at 10 µM
# [16] = target: T6, Serine/threonine-protein kinase ULK3 (Homo sapiens) (UniProt Q6PHR2); conditions: at 1 µM
# T6 sequence (whole entry): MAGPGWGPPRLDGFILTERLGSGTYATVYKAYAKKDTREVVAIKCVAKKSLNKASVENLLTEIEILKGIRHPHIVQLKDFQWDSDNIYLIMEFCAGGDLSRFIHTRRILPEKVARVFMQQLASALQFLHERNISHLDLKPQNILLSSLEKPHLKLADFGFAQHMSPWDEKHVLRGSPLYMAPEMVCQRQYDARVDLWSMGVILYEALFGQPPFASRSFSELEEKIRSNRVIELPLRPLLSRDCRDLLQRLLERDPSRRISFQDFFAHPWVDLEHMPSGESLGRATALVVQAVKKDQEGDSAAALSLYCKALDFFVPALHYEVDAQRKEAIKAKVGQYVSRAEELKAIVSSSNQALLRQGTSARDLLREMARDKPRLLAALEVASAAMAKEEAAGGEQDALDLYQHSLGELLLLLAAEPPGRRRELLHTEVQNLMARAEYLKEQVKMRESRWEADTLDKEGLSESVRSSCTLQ
# [17] = target: T6, Serine/threonine-protein kinase ULK3 (Homo sapiens); conditions: at 10 µM
# [18] = target: Serine/threonine-protein kinase VRK2 (Homo sapiens) (UniProt Q86Y07); conditions: at 1 µM
# [19] = target: Serine/threonine-protein kinase VRK2 (Homo sapiens) (UniProt Q86Y07); conditions: at 10 µM
# [20] = target: Serine/threonine-protein kinase WNK2 (Homo sapiens) (UniProt Q9Y3S1); conditions: at 1 µM;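 also: residual WNK2 kinase activity expressed as percent of uninhibited control, assayed in MOPS buffer at pH 7.0 containing EDTA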
# Chain of Serine/threonine-protein kinase WNK2 (Homo sapiens) (Q9Y3S1 whole entry): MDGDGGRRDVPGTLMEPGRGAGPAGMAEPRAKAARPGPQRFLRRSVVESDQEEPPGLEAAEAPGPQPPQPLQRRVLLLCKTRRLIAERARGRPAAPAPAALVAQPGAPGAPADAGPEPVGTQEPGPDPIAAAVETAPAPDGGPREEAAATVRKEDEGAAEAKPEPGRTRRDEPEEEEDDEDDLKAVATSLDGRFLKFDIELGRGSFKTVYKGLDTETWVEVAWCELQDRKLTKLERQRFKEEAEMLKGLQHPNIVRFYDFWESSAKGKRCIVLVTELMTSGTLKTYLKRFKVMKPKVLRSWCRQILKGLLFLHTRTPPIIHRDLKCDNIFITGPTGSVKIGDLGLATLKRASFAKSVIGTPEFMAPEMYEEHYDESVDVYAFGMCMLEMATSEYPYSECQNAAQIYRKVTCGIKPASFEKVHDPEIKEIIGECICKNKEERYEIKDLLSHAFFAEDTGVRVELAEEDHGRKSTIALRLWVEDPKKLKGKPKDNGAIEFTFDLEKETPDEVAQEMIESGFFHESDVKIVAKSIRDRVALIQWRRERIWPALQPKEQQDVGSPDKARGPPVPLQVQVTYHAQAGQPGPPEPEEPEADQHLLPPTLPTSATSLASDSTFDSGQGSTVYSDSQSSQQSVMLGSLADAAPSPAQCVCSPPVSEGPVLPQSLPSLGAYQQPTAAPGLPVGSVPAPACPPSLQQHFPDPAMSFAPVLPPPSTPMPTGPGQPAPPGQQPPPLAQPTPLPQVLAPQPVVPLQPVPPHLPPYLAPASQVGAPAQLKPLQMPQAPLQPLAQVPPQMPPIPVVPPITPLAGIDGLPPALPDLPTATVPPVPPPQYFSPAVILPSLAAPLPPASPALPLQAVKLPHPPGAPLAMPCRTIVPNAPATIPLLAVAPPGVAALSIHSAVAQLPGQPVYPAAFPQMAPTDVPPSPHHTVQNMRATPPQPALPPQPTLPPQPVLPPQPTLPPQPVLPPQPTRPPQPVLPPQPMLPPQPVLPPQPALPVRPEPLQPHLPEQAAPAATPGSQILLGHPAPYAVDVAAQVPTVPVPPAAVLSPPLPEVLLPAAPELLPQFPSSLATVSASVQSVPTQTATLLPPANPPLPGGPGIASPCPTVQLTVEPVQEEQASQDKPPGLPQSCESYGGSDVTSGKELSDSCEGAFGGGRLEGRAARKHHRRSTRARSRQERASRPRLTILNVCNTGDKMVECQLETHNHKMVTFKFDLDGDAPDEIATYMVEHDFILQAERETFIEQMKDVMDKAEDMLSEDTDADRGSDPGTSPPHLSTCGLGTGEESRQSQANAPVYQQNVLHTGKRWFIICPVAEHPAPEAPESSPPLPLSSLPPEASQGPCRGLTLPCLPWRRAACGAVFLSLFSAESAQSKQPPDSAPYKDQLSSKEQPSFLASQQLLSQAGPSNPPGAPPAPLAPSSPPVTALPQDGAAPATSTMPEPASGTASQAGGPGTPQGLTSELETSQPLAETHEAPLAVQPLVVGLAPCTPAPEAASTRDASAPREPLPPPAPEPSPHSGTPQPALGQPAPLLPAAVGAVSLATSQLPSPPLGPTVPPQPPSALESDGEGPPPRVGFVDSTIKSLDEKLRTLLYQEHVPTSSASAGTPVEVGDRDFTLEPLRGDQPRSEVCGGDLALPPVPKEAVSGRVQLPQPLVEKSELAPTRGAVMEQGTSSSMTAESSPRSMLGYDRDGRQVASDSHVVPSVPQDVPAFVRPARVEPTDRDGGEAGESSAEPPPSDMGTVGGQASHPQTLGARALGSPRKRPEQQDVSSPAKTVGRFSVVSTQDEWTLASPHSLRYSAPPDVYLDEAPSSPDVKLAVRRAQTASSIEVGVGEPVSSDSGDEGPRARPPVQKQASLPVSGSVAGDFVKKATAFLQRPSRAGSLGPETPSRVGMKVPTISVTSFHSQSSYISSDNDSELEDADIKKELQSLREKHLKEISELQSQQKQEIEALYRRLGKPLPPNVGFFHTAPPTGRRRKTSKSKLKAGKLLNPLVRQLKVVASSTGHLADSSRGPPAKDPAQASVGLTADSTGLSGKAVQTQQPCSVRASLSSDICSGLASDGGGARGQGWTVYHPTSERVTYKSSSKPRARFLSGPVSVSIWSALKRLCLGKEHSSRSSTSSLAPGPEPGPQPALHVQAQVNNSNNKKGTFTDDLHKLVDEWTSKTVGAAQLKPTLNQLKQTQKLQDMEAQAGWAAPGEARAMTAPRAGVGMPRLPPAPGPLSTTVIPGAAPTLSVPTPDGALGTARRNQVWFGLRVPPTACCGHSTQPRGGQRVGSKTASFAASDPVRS
# Chain of High affinity nerve growth factor receptor (Homo sapiens) (P04629 33-796 limits assumed): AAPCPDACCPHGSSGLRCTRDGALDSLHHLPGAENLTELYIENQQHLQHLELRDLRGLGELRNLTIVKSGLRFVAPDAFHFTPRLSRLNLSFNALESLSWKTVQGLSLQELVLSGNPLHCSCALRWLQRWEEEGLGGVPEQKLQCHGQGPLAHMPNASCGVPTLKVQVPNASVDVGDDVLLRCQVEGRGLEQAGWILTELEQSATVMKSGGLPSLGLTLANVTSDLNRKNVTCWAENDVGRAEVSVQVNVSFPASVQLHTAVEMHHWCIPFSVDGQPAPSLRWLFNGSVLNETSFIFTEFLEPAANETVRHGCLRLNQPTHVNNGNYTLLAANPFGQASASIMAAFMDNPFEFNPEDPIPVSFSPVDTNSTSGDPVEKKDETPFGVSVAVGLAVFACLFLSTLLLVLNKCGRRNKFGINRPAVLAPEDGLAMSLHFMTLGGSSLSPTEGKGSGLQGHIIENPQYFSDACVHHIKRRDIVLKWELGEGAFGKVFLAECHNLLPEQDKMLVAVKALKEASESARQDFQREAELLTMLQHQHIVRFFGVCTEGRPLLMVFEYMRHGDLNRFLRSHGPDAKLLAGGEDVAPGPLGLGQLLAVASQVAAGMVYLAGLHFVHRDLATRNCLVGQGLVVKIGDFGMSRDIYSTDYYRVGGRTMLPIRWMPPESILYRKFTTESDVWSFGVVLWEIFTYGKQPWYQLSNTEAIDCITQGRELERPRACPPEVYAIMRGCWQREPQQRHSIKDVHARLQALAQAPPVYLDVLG
# Chain of Angiopoietin-1 receptor (Homo sapiens) (Q02763 whole entry): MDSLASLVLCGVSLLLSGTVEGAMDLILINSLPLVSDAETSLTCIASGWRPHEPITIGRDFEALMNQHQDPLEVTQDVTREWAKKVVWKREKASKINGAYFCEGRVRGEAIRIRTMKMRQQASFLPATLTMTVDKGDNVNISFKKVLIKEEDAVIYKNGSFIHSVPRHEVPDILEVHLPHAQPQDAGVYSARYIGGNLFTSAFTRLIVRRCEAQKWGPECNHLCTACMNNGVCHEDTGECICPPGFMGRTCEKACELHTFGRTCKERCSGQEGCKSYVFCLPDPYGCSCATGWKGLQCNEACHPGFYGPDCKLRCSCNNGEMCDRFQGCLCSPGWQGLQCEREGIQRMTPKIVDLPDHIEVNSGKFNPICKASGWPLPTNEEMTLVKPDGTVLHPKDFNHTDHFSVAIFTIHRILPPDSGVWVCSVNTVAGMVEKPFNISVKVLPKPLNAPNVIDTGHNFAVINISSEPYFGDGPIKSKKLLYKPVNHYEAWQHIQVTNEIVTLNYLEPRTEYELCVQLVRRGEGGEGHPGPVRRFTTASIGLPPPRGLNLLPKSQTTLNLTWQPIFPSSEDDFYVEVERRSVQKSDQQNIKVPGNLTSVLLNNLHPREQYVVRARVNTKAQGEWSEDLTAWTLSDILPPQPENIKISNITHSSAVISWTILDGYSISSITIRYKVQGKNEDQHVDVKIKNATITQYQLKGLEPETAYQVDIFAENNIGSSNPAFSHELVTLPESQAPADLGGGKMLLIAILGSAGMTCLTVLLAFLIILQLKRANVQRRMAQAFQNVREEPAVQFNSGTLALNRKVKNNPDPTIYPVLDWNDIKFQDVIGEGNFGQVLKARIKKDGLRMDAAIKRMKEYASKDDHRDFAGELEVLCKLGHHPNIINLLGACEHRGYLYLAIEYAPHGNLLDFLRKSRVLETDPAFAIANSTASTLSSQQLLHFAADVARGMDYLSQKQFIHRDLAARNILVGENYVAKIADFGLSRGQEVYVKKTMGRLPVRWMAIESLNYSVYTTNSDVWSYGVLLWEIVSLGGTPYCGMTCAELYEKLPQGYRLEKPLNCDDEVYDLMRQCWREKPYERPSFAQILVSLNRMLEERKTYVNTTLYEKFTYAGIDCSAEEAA
# Chain of BDNF/NT-3 growth factors receptor (Homo sapiens) (Q16620 32-822 limits assumed): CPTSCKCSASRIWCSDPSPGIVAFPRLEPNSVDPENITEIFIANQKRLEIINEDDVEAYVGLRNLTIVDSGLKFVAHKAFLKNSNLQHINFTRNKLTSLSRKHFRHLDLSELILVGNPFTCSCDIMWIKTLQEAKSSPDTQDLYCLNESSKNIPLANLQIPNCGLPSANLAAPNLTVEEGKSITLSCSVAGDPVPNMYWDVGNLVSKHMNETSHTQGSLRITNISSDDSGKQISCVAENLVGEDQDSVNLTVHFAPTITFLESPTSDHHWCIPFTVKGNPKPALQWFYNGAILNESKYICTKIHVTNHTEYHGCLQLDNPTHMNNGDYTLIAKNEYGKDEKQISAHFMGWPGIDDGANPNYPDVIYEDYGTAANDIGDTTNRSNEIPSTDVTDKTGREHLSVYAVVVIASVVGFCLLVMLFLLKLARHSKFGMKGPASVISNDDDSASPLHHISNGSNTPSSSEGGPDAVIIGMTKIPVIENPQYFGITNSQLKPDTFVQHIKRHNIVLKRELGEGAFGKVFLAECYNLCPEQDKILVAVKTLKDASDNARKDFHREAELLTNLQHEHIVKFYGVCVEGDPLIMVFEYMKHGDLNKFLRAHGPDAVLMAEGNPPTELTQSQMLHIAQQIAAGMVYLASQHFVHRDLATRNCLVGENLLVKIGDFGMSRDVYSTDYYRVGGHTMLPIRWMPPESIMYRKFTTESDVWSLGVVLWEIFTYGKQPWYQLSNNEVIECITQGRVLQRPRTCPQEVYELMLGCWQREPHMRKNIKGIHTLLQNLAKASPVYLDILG
SMILES,residual activity [1] [%],residual activity [2] [%],residual activity [3] [%],residual activity [4] [%],residual activity [5] [%],residual activity [6] [%],residual activity [7] [%],residual activity [8] [%],residual activity [9] [%],residual activity [10] [%],residual activity [11] [%],residual activity [12] [%],residual activity [13] [%],residual activity [14] [%],residual activity [15] [%],residual activity [16] [%],residual activity [17] [%],residual activity [18],residual activity [19] [%],residual activity [20]
CC(C)n1cnc2c(NCc3ccccc3)nc(NCCCO)nc21,90,89,81,90,89,104,87,93,94,88,98,75,74,106,101,95,90,95% (inactive),69,98% (inactive)
CC#CC(=O)Nc1cc2c(Nc3ccc(F)c(Cl)c3)ncnc2cn1,98,81,82,62,70,52,57,91,111,110,103,52,14,99,97,116,97,97% (inactive),92,103% (inactive)
COc1ccc(CNc2nc(N(CCO)CCO)nc3c2ncn3C(C)C)cc1,86,70,87,103,79,101,80,75,56,72,96,87,89,97,97,81,82,79% (inactive),46,88% (inactive)
